In PubChem BioAssay (Tox21):
Inconclusive results are not listed. Activity calls are given as the source filed them. Unless noted, calls follow the shape of the dose curve; as a rule, active = well fitted curve in the direction sought with a large enough effect in the repeat runs; inconclusive = weak or mixed curves; inactive = no such curve, though single readings can be large; an effect the other way counts as inactive or inconclusive.

Assays:
[1] = qHTS assay to identify small molecule antagonists of the estrogen related receptor (ERR) signaling pathway from Tox21 library - cell viability counter screen (AID 1224834); also: nearly all actives have a fitted effect of over 30% in size; also: potency is read from the fitted curve at half-maximal effect
Procedure, shortened: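 Multiplexed viability counter screen in ERR cells: 17.5 h compound exposure at 37 C, CellTiter-Fluor added, 30 min at 37 C/5% CO2, fluorescence read.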

[2] = target: Luciferin 4-monooxygenase (Photinus pyralis) (UniProt P08659); experiment: qHTS assay to identify small molecule inhibitors of firefly luciferase (AID 1224835); also: % is scaled to controls: 0 for no effect and ±100 for the full control effect; nearly all actives have a fitted effect of over 25% in size
Sequence of Luciferin 4-monooxygenase (Photinus pyralis) (P08659 whole entry, looked up): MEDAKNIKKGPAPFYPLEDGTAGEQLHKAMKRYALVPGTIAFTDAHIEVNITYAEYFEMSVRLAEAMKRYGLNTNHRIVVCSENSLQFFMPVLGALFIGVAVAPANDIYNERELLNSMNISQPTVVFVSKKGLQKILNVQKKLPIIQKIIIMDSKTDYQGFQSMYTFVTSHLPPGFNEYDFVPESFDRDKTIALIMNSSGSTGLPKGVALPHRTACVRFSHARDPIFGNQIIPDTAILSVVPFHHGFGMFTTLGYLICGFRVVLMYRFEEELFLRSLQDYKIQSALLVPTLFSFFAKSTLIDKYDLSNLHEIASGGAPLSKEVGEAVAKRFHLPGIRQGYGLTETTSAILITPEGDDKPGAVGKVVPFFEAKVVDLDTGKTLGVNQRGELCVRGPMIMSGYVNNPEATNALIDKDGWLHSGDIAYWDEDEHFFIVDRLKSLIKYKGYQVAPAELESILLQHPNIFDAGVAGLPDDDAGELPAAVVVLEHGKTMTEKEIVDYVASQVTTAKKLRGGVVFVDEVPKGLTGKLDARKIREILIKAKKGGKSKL
Procedure, shortened: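 Quantitative HTS format; KM concentrations of both substrates. Purified P. pyralis FLuc activity quantified from luminescence images.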

[3] = qHTS assay to identify small molecule agonists of the constitutive androstane receptor (CAR) signaling pathway - cell viability counter screen (AID 1224836); also: % is scaled to controls: 0 for no effect and ±100 for the full control effect; nearly all actives have a fitted effect of over 45% in size
Procedure, shortened: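 Cells were seeded and incubated 4 hrs. Compounds were added across 15 concentrations together with PK11195 at 0.75 uM final. Plates were incubated 23 hrs at 37 C. CellTiter-Fluor was added and fluorescence measured.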

[4] = qHTS assay to identify small molecule antagonists of the constitutive androstane receptor (CAR) signaling pathway - cell viability counter screen (AID 1224837); also: % is scaled to controls: 0 for no effect and ±100 for the full control effect; nearly all actives have a fitted effect of over 45% in size
Procedure, shortened: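 Read-out: CellTiter-Fluor fluorescence after 23 hr at 37 C/5% CO2. Cells: HepG2 double-stable for hCAR and CYP2B6-2.2kb. Compounds tested at 15 concentrations in the presence of CITCO, final concentration 50 nM.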

[5] = target: Nuclear receptor subfamily 1 group I member 3 (Homo sapiens) (UniProt Q14994); experiment: qHTS assay to identify small molecule antagonists of the constitutive androstane receptor (CAR) signaling pathway (AID 1224838);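 also: HepG2 cells stably expressing hCAR with CYP2B6 luciferase reporter stimulated by CITCO; % is scaled to controls: 0 for no effect and ±100 for the full control effect; nearly all actives have a fitted effect of over 40% in size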
Sequence of Nuclear receptor subfamily 1 group I member 3 (Homo sapiens) (Q14994 whole entry, looked up): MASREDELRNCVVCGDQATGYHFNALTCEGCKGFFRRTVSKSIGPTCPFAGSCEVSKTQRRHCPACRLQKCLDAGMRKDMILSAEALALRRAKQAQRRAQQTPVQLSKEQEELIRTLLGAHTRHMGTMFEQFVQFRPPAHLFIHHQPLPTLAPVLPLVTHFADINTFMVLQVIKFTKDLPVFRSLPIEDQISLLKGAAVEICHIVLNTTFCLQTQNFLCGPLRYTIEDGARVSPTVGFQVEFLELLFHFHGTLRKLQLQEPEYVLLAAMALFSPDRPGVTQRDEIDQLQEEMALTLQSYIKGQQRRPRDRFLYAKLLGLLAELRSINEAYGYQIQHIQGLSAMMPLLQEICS
Procedure, shortened: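 Read-out: ONE-Glo luciferase luminescence after 30 min at room temperature. HepG2-CYP2B6-hCAR double-stable cells, compounds in 15-point titration plus 50 nM CITCO final, 24 h at 37 C/5% CO2.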

[6] = qHTS assay to identify small molecule antagonists of the estrogen related receptor signaling pathway with the pleiotropic PPARgamma coactivator (PGC) from Tox21 10K library - cell viability counter screen (AID 1224840; active = well fitted cell-killing curve with a large enough effect in the repeat runs, not every such curve was filed as active; also: % is scaled to controls: 0 for no effect and ±100 for the full control effect; nearly all actives have a fitted effect of over 40% in size)
Procedure, shortened: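 Fluorescence read-out of CellTiter-Fluor viability reagent, added after cells had been exposed to compound in DMSO for 17.5 h at 37 C; 30 min development at 37 C/5% CO2. Cells: PGC/ERR line, 2,000/well.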

[7] = qHTS assay to identify small molecule antagonists of the estrogen related receptor signaling pathway with the pleiotropic PPARgamma coactivator (PGC) from Tox21 10K library (AID 1224841; call rule not given here; also: actives are mostly falling curves and most rising ones were filed inactive; nearly all actives have a fitted effect of over 50% in size; also: potency is read from the fitted curve at half-maximal effect)
Procedure, shortened: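 Luminescence read-out (One-Glo luciferase reagent, 30 min at room temperature) from PGC/ERR cells exposed to DMSO-dissolved test compounds for 18 h at 37 C; cells, 2,000 per well, had been preincubated 6 h before compound transfer.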

[8] = qHTS assay to identify small molecule agonists of the estrogen related receptor signaling pathway with the pleiotropic PPARgamma coactivator (PGC) from Tox21 10K library (AID 1224842); also: % is scaled to controls: 0 for no effect and ±100 for the full control effect; nearly all actives have a fitted effect of over 15% in size
Procedure, shortened: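 PGC/ERR reporter cells (NTP line) were seeded 2,000 per well, rested 6 h at 37 C/5% CO2, then pin-dosed with compounds in DMSO for 18 h at 37 C; luciferase read by One-Glo luminescence after 30 min at room temperature.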

[9] = qHTS assay to identify small molecule agonists of the hypoxia (HIF-1) signaling pathway - cell viability counter screen (AID 1224844; calls by dose curve; also: % is scaled to controls: 0 for no effect and ±100 for the full control effect; nearly all actives have a fitted effect of over 50% in size)
Procedure, shortened: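 CellTiter-Glo luminescence read-out, 30 min RT, taken in the same wells as the beta-lactamase HRE reporter assay; HRE-bla ME-180 cells, 0.5% dialyzed FBS, 17 hr compound treatment at 37C, 5% CO2.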

[10] = qHTS assay to identify small molecule agonists of H2AX (AID 1224845; active = well fitted activation curve with a large enough effect in the signal ratio in the repeat runs, not every such curve was filed as active; the % refers to the signal ratio; also: % is scaled to controls: 0 for no effect and ±100 for the full control effect)
Procedure, shortened: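 Wild-type CHO-K1 cells plated overnight, then exposed 3 hr at 37C to compounds at 15 concentrations (0.76% DMSO). Lysed, then HTRF anti-pH2AX(S139)-cryptate/anti-H2AX-d2 detection after 24 hr at room temperature; emissions 665 and 620 nm.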

[11] = qHTS assay to identify small molecule agonists of the hypoxia (HIF-1) signaling pathway (AID 1224846; active = well fitted activation curve with a large enough effect in the signal ratio in the repeat runs, not every such curve was filed as active; the % refers to the signal ratio; also: % is scaled to controls: 0 for no effect and ±100 for the full control effect)
Procedure, shortened: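 Beta-lactamase FRET read-out (CCF4-AM substrate) from ME-180 cells carrying an HRE-driven bla reporter, after 17 hrs compound exposure at 37C/5% CO2. Cells were seeded at 2,000 per well in 0.5% dialyzed FBS medium and preincubated 5 hrs.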

[12] = qHTS assay to identify small molecule antagonists of the estrogen related receptor (ERR) signaling pathway from Tox21 library (AID 1224848); also: nearly all actives have a fitted effect of over 50% in size; also: potency is read from the fitted curve at half-maximal effect
Procedure, shortened: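 Tox21 10K compounds in DMSO tested for ERR pathway antagonism in NTP's ERR cell line; 18 h, 37 C exposure; ONE-Glo luminescence.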

[13] = qHTS assay to identify small molecule agonists of the estrogen related receptor (ERR) signaling pathway from Tox21 library (AID 1224849; calls by dose curve; also: % is scaled to controls: 0 for no effect and ±100 for the full control effect; nearly all actives have a fitted effect of over 15% in size); conditions: ERR reporter cell line, ONE-Glo luciferase, 18 h; at 92.4 µM (top of the series) unless noted
Procedure, shortened: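 Luminescence readout (ONE-Glo, 30 min RT) after 18 h compound exposure at 37 C of NTP-supplied ERR reporter cells; cells were plated 6 h before compound addition by pin tool.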

[14] = qHTS RealTime-Glo MT Cell Viability Assay in HepG2 cells - 24 hour (AID 1224867); also: % is scaled to controls: 0 for no effect and ±100 for the full control effect; nearly all actives have a fitted effect of over 50% in size
Procedure, shortened: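 Real-time, nonlytic viability: 600 HepG2 cells/well mixed with NanoLuc enzyme plus prosubstrate; 5 h settle, compound (DMSO) added by pintool; luminescence monitored over 40 h at 37 C.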

[15] = qHTS RealTime-Glo MT Cell Viability Assay in HEK293 cells - 32 hour (AID 1224868); also: nearly all actives have a fitted effect of over 50% in size; also: potency is read from the fitted curve at half-maximal effect
Procedure, shortened: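 Cells + reagent dispensed (600 cells/well, HEK293) → 5 h at 37 C/5% CO2 → 23 nL compound in DMSO pinned → 40 h at 37 C → luminescence read at 0, 8, 16, 24, 32, 40 h.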

[16] = A CellTox Green Cytotoxicity Assay to monitor cytotoxicity in HEK293 cells - 0 hour (AID 1224869)
Procedure, shortened: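 Read-out: fluorescence of a cell-impermeant cyanine dye staining DNA of dead cells, proportional to cytotoxicity. HEK293, 600 cells/well with reagent, compound (23 nL DMSO) added after 5 h; reads at 0, 8, 16, 24, 32, 40 h.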

[17] = qHTS RealTime-Glo MT Cell Viability Assay in HepG2 cells - 40 hour (AID 1224870)
Procedure, shortened: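 HepG2 cells mixed with RealTime-Glo MT reagents (NanoLuc plus cell-permeant prosubstrate) were seeded at 600 cells/well, incubated 5 h at 37 C/5% CO2, then pinned with compounds in DMSO; nonlytic luminescence tracked viability during 40 h treatment.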

[18] = target: Thyrotropin receptor (Homo sapiens) (UniProt P16473); experiment: qHTS assay to identify small molecule agonists of the thyroid stimulating hormone receptor (TSHR) signaling pathway (AID 1224843; calls by dose curve; also: % is scaled to controls: 0 for no effect and ±100 for the full control effect; nearly all actives have a fitted effect of over 45% in size)
Sequence of Thyrotropin receptor (Homo sapiens) (P16473 whole entry, looked up): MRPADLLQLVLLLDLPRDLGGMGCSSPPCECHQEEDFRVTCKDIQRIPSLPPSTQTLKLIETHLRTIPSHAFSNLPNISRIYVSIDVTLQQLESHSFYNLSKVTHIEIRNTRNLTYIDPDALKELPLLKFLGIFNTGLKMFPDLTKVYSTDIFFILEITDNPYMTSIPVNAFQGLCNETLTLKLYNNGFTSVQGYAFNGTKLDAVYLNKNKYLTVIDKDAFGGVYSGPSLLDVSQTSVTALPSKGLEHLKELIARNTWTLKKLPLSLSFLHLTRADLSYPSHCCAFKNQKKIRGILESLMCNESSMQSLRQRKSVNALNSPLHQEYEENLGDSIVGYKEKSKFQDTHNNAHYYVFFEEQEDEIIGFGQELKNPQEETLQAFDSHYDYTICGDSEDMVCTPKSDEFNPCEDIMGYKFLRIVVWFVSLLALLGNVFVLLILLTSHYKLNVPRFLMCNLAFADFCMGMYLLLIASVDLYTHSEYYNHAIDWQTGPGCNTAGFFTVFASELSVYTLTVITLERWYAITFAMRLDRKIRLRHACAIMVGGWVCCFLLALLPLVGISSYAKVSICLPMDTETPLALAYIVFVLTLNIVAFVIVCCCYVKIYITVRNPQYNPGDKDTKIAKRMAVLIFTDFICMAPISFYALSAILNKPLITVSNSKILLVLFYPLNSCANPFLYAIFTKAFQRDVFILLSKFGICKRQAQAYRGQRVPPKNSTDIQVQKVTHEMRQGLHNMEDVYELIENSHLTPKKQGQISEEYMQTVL
Procedure, shortened: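 Using 15 concentrations per compound in triplicate, cAMP production was monitored in TSHR-HEK293 cells after 30 min compound incubation at RT; HTRF reagents followed, with fluorescence intensity recorded after 1 h.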

[19] = qHTS assay to identify small molecule agonists of H2AX - cell viability counter screen (AID 1224847; calls by dose curve; also: top concentration of the series differs between compounds; % is scaled to controls: 0 for no effect and ±100 for the full control effect; nearly all actives have a fitted effect of over 30% in size)
Procedure, shortened: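 Cytotoxicity counter screen in wild-type CHO-K1 cells: a 3 hr compound treatment at 37C across 15 concentrations, followed by CellTiter-Glo luminescence to gauge viable cells.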

[20] = target: Nuclear receptor subfamily 1 group I member 3 (Homo sapiens) (UniProt Q14994); experiment: qHTS assay to identify small molecule agonists of the constitutive androstane receptor (CAR) signaling pathway (AID 1224839); also: potency is read from the fitted curve at half-maximal effect; nearly all actives have a fitted effect of over 15% in size
Procedure, shortened: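 Cells were plated and incubated 4 hrs, then dosed with compounds at 15 concentrations. PK11195 was added to 0.75 uM final. After 24 hrs at 37 C, luciferase luminescence was measured.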

O=C(O)CC(Cl)C(=O)O (centres undefined)
inactive: Potency [1] | Potency [2] | Potency [3] | Potency [4] | Potency [5] | Potency [6] | Potency [7] | Potency [8] | Potency [9] | Potency [10] | outcome [11] | Potency [12] | activity change, positive = activation [13] 7% | Potency [14] | Potency [15] | Potency [16] | Potency [17]

Nc1nc(=S)[nH][nH]1
inactive: Potency [1] | Potency [2] | Potency [3] | Potency [4] | Potency [6] | Potency [7] | Potency [8] | Potency [18] | Potency [9] | Potency [10] | outcome [11] | Potency [19] | Potency [12] | activity change, positive = activation [13] 4.5% | Potency [14] | Potency [15] | Potency [16] | Potency [17]

O=Cc1ccc(Cl)cc1Cl
inactive: Potency [1] | Potency [2] | Potency [3] | Potency [4] | Potency [6] | Potency [7] | Potency [8] | Potency [9] | Potency [10] | outcome [11] | Potency [19] | Potency [12] | activity change, positive = activation [13] -10.7% | Potency [14] | Potency [15] | Potency [16] | Potency [17]

ClCc1cccc(Cl)c1
inactive: Potency [1] | Potency [2] | Potency [3] | Potency [4] | Potency [6] | Potency [7] | Potency [8] | Potency [18] | Potency [9] | Potency [10] | outcome [11] | Potency [12] | activity change, positive = activation [13] -9.7% [at 42.5 µM] | Potency [14] | Potency [15] | Potency [17]

COc1ccc(-c2ccccc2)cc1NNC(=O)OC(C)C
active: Potency [1] 63.7 µM | Potency [7] 35.8 µM | Potency [12] 31.9 µM | Potency [15] 51 µM
inactive: Potency [2] | Potency [3] | Potency [4] | Potency [5] | Potency [8] | Potency [9] | Potency [10] | activity change, positive = activation [13] -62.9% | Potency [16] | Potency [17]

CC(=O)NC1CCSC1=O (centres undefined)
inactive: Potency [1] | Potency [2] | Potency [3] | Potency [4] | Potency [6] | Potency [7] | Potency [18] | Potency [9] | Potency [10] | outcome [11] | Potency [19] | Potency [12] | Potency [14] | Potency [15] | Potency [16] | Potency [17]

Cc1ccc2ccccc2c1
inactive: Potency [1] | Potency [2] | Potency [3] | Potency [4] | Potency [6] | Potency [7] | Potency [18] | Potency [9] | Potency [10] | outcome [11] | Potency [12] | Potency [14] | Potency [15] | Potency [16] | Potency [17]

CO/N=C(/C(=O)OC)c1ccccc1COc1ccccc1C
active: Potency [20] 7.7 µM | Potency [12] 1.54 µM
inactive: Potency [1] | Potency [2] | Potency [4] | Potency [5] | Potency [6] | Potency [18] | Potency [9] | Potency [10] | outcome [11] | activity change, positive = activation [13] -47.7% | Potency [14] | Potency [15] | Potency [16] | Potency [17]
